Measurements published in PubChem BioAssay AID434931 (National Center for Advancing Translational Sciences (NCATS), 2010).
Inconclusive results are not listed. Calls of active or inactive are those of the source. Calls come from the whole dose curve; as a rule, active = well fitted inhibition curve with a large enough effect; inconclusive = small, poorly fitted or top-dose-only effect, or another doubt; inactive = no such curve, though single readings can be large or run the other way.

Biological target: Neuropeptide S receptor (Homo sapiens) (UniProt Q6W5P4)
Experiment: Confirmation Concentration-Response Assay for Antagonists of the Neuropeptide S Receptor: Robust Characterization of Calcium Signal Transduction
Details: CHO-NPSR cells, NPS-induced calcium fluorescence (FDSS)
Description: NIH Chemical Genomics Center [NCGC] NIH Molecular Libraries Probe Production centers Network [MLPCN] MLPCN Grant: X01-DA026210-01 Assay Submitter (PI): Heilig, Markus Alexander NCGC Assay Overview: Neuropeptide S receptor (NPSR), previously known as GPR154, is a recently de-orphanized G protein coupled receptor. Its endogenous ligand is the 20 amino acids peptide Neuropeptide S (NPS). […] NPS and its receptor are found in various tissues. Specifically they are highly expressed in brain areas that have been implicated in modulation of arousal, stress and anxiety. Central administration of NPS in mice produces an unusual profile of activity by inducing wakefulness and arousal, while at the same time suppressing anxiety. Therefore, NPSR may represent a novel drug target for the treatment of sleep and anxiety disorders. To identify NPSR antagonists, we developed a cell-based assay with transfected NPS receptor. NPS can stimulate the production of cAMP as well as release intracellular calcium in Chinese hamster ovary cells stably expressing NPS receptor. This change in intracellular calcium can be detected using a calcium indicator dye on a calcium imaging plate reader system (FDSS). This particular assay uses a high density of sampling across concentration-response space to establish more confidence estimates of potency.
NCGC Assay Protocol Summary: A Chinese hamster ovary (CHO) cell line stably expressing the NPS receptor (CHO-NPSR) was obtained from Dr. Heilig lab at NIAAA and maintained in F-12 Kaighn's media (Invitrogen, Carlsbad, CA, 21127) supplemented with 10 % FBS, 100 units/ml penicillin, 100 ug/ml streptomycin and 250 ug/ml geneticin at 37C, 5% CO2 in a humidified atmosphere. Before the assay, aliquots of cells were frozen and stored at -135C. The assay was performed on a FDSS-7000 kinetic plate reader in 1536-well format. For both agonist (1-220s) and antagonist (221-400s) phases, the maximums of kinetic fluorescence responses were converted separately into text files using the instrument's software data export utility. Data for agonist response were normalized to the controls for basal activity (DMSO only) and 100% activation (NPS). […] AC50 values were determined from concentration-response data modeled with the standard Hill equation. NPS 1536-well FDSS assay protocol: (1) Frozen CHO-NPSR cells were thaw, washed once with fresh media and resuspended in F-12 Kaighn's media supplemented with 10 % FBS, 100 units/ml penicillin and 100 ug/ml streptomycin. Cells were plated at 3 ul/well (1200 cells) to black, clear-bottom, tissue-culture treated 1536-well plates, and then cultured at 37C, 5 % CO2 for 16 to 30 hours. (2) Add 3 ul of calcium dye (from High Performance PBX Calcium Assay Kit, BD Biosciences). The calcium dye was prepared according to the manufactory's instruction. (3) Incubation at 37C, 5 % CO2 for 60 to 120 min. (4) Load plates to FDSS-7000. The following steps were performed on FDSS-7000. (5) Record fluorescent background (Ex 480 nm, Em 520-560 nm) for 10 s. (6) Add 23 nl/well of compound in DMSO solution. The final titration for each compound was between 0.6 nM and 46 uM. Record agonist response for 210 s. (7) Add 2 ul of stimulation reagent (1X HBSS buffer, 0.1% BSA, 60 nM NPS). Record antagonist response for 140 s. Keywords: MLSMR, MLPCN, NIH Roadmap, qHTS, NCGC, NPS, Neuropeptide S Antagonists

Sequence of Neuropeptide S receptor (Homo sapiens) (Q6W5P4 whole entry, looked up): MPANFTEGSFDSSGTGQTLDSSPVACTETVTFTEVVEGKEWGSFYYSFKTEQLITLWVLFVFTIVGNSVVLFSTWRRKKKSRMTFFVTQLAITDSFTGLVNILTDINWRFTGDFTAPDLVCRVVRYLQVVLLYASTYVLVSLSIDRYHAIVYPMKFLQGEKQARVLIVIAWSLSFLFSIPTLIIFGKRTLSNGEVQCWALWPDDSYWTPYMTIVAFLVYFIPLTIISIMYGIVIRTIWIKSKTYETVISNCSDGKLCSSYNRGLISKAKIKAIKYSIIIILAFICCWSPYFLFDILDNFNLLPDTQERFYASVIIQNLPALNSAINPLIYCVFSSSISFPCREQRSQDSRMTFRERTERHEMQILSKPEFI

Q: Which Potency does the source give for `Cc1c(P(=S)(c2ccccc2)c2ccccc2)[n+]2ccccc2n1C/C=C/c1ccccc1` here?
A: Its Potency is 0.938 nM (active).

Q: Which Potency does the source give for `Cc1c(P(=S)(c2ccccc2)c2ccccc2)[n+]2ccccc2n1CCCCCc1ccccc1` here?
A: Its Potency is 12.7 nM (active).

Q: With `Cc1c(P(=S)(c2ccccc2)c2ccccc2)[n+]2ccccc2n1CCCc1ccccc1` as the molecule, how does the Potency read?
A: Its Potency is 2 nM (active).

Q: With `S=P(c1ccccc1)(c1ccccc1)c1cnc2ccccn12` as the molecule, how does the Potency read?
A: The Potency was 4000 nM (active).

Q: With `Cc1nc2ccccn2c1P(=S)(c1ccccc1)c1ccccc1` as the molecule, how does the Potency read?
A: Its Potency is 1000 nM (active).

Q: Which Potency does the source give for `Cc1c(P(=S)(c2ccccc2)c2ccccc2)[n+]2ccccc2n1CCCCc1ccccc1` here?
A: Its Potency is 1.1 nM (active).

Q: For `Cc1c(P(=S)(c2ccccc2)c2ccccc2)c2ccccc2n1C`, which Potency is on record?
A: The Potency was 2830 nM (active).

Q: How did the Potency turn out when `Cc1c(P(=S)(c2ccccc2)c2ccccc2)[n+]2ccccc2n1CCc1ccccc1` was run?
A: The Potency was 71.2 nM (active).

Q: Which Potency does the source give for `Cc1c(P(=S)(c2ccccc2)c2ccccc2)[n+]2ccccc2n1C` here?
A: The Potency was 50.4 nM (active).

Q: With `Cc1c(P(=S)(c2ccccc2)c2ccccc2)[n+]2ccccc2n1Cc1ccccc1` as the molecule, how does the Potency read?
A: The Potency was 31.8 nM (active).

Q: Which Potency does the source give for `C[n+]1cc(P(=S)(c2ccccc2)c2ccccc2)n2ccccc21` here?
A: The Potency was 2520 nM (active).
